Among all 24,000 compounds or so, about 150 (0.62%) were called active. The list comes from a sample in which actives are over-represented; it also holds similar structures and randomly drawn compounds. Values without a mark were called inactive.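 How the source made its calls: active means fluorescence ratio above 2.44, which is 1 plus 3 SD of all ratios; inconclusive means signal too bright to measure linearly, ratio around 10 or more; inactive means fluorescence ratio below 2.44.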

Our source for the fluorescence ratio values is PubChem BioAssay AID576 (NMMLSC, 2007).

The experiment can be described thus: intrinsic compound fluorescence with Jurkat cells – cell-based, flow cytometry, artefact control for VLA-4 allosteric ligand project, primary screen (AID 576).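 Further: green fluorescence of cells measured with 488 nm excitation and 530 nm emission; tested at 10 µM compound in the well.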 The note with it: compound autofluorescence, stronger effect = higher value, 1 = vehicle-only cell background. (In general: Flow cytometry measures light scatter and fluorescence of single cells or particles in a stream.)
For the compound `Cc1ccc(C)c(N2CCN(C(=O)CCc3nc4ccccc4[nH]3)CC2)c1`, the fluorescence ratio was 1.04.

In the case of `Cc1noc(C)c1S(=O)(=O)NCCc1ccc(S(N)(=O)=O)cc1`, the fluorescence ratio was 1.07.

For the compound `CCC(C)n1[nH]c(=O)c2c(C)cc(C)nc21` (stereo not drawn), the fluorescence ratio was 1.05.

For `Cc1cc(C)c2c(n1)nn1c(N3CCN(c4cccc(Cl)c4)CC3)cc(C)nc21`, the fluorescence ratio was 1.1.

`O=C(c1cnn2ccccc12)N1CCc2ccccc21`: the fluorescence ratio is 0.92.

For the compound `CCOC(=O)c1ccc(NC(=O)Cn2nnc(-c3ccc(C)cc3)n2)cc1`, the fluorescence ratio is 1.04.

Consider `CCOC(=O)CSc1nnc(CNC(=O)c2ccco2)n1-c1ccc(F)cc1`, for which the fluorescence ratio was 1.

Turning to `O=C(Nn1cc(C(=O)N2CCN(c3ccccc3F)CC2)c2ccccc2c1=O)c1cnccn1`, the fluorescence ratio was 1.02.

On to `CCC(C)NC(=O)C1CCC(=O)N1Cc1ccc(C)cc1` (stereo not drawn), for which the fluorescence ratio is 0.99.

Turning to `COC(=O)C1=C(C)Nc2ncnn2C1c1ccco1` (stereo not drawn), the fluorescence ratio was 1.02.

For `CCOC(=O)N1CCN(CC(=O)c2ccc3c(c2)CCN3)CC1`, the fluorescence ratio was 0.99.

Take `COC(=O)C1=C(C)OC(N)=C(C#N)C1c1cc(OC)ccc1OC` (stereo not drawn): the fluorescence ratio is 1.05.

In the case of `COCCOC(=O)C1=C(C)N=c2s/c(=C\c3cccs3)c(=O)n2C1c1cccs1` (stereo not drawn), the fluorescence ratio is 1.11.

On to `COCc1[nH]nc2c1C(C1C=CCCC1)C(C#N)=C(N)O2` (stereo not drawn), for which the fluorescence ratio is 1.09.

For the compound `Cc1nc2sc(C(c3ccco3)N3CCC4(CC3)OCCO4)c(O)n2n1` (stereo not drawn), the fluorescence ratio is 1.05.

As to `Cn1c(=O)[nH]c(=O)c2c1nc(CN(Cc1ccccc1)Cc1ccccc1)n2CCN1CCOCC1`, the fluorescence ratio was 1.16.

On to `N#Cc1ccc(COC(=O)Cn2nnc(-c3ccccc3)n2)cc1`, for which the fluorescence ratio is 1.04.

Consider `O=C1OC(NC(=O)c2ccccc2)C(N2CCOCC2)=C1Cl` (stereo not drawn), for which the fluorescence ratio was 1.07.

Regarding `Cc1cccn2c(=O)c3cc(C(=O)N4COCC4(C)C)n(C)c3nc12`, the fluorescence ratio is 1.08.

Take `O=C(CN1CCOCC1)Nc1c2c(nc3c1CCC3)CCC2`: the fluorescence ratio was 0.96.

`O=C(Nc1ccccc1C(=O)N1CCOCC1)C1CCC(=O)N1C1CCCC1` (stereo not drawn): the fluorescence ratio was 1.04.

Consider `CNC(=O)c1ccc2nc(NC(C)=O)sc2c1`, for which the fluorescence ratio is 1.01.

As to `CN1CCCc2cc(C#N)c(=O)[nH]c21`, the fluorescence ratio is 1.

With `CCOC(=O)N1CCC(NC(=O)COc2cc(=O)n(C)c3ccccc23)CC1`, the fluorescence ratio is 0.98.

Consider `C=CCOC(=O)C1=C(C)OC(N)=C(C#N)C1c1ccc(F)cc1` (stereo not drawn), for which the fluorescence ratio was 1.25.

With `COc1ccc(C(CC(=O)O)NC(=O)Cc2ccccc2)cc1` (stereo not drawn), the fluorescence ratio is 0.92.

As for `COc1ccc(-c2cc3ccc(OCc4nn[nH]n4)cc3oc2=O)cc1`, the fluorescence ratio was 1.09.

For the compound `CC(=O)Nc1nonc1-c1nc2ccccc2n1Cc1ccccn1`, the fluorescence ratio was 1.24.

With `Cc1cc(=O)n2nc(N3CCCC(C(=O)N4CCN(C)CC4)C3)sc2n1` (stereo not drawn), the fluorescence ratio is 1.07.

In the case of `Cn1nnnc1SCc1cc(=O)[nH]c2ccccc12`, the fluorescence ratio is 1.06.

With `Cc1c(C(=O)NCCN2CCOCC2)sc2nc(-c3ccc(F)cc3)cn12`, the fluorescence ratio is 1.22.

`CCCCN(C)Cc1c(C)[nH]c2ccc(Cl)cc2c1=O`: the fluorescence ratio is 1.01.

Turning to `COc1ccccc1NC1=NC2(CCCC2)N=C(N)N1`, the fluorescence ratio was 1.04.

For the compound `Cc1cc(NC(=O)CN2CCC(O)(c3cccc(F)c3)CC2)no1`, the fluorescence ratio was 1.02.

As to `CC1CCN(Cc2nc3c(c(=O)n(C)c(=O)n3C)n2Cc2cccc3ccccc23)CC1`, the fluorescence ratio was 1.06.

As for `CCCCC(=O)N(c1ccc(OC)cc1)C1C=CS(=O)(=O)C1` (stereo not drawn), the fluorescence ratio is 1.03.

With `Cc1ccc(C)c(NS(=O)(=O)c2cc(Br)cnc2N)c1`, the fluorescence ratio is 1.02.

Take `CCOc1ccccc1NC(=O)C1CCN(S(=O)(=O)c2c(C)nn(C)c2C)CC1`: the fluorescence ratio was 1.02.

On to `CCOc1ccc(N(CC(=O)NCc2ccc(OC)cc2)S(=O)(=O)c2c(C)noc2C)cc1`, for which the fluorescence ratio was 0.82.

Take `COC(=O)C(C)Sc1nc2c(c(=O)n(C)c(=O)n2C)n1Cc1cccc(C)c1` (stereo not drawn): the fluorescence ratio was 1.09.

In the case of `Cc1ccc(S(=O)(=O)NCc2csc(C)n2)c(C)c1`, the fluorescence ratio was 0.95.

Turning to `CSc1ccc(S(=O)(=O)Nc2cccc(F)c2)cc1`, the fluorescence ratio was 0.98.

Consider `O=C(O)CCN1C(=O)CC2(CCCCC2)C1=O`, for which the fluorescence ratio is 1.

With `COc1ccccc1N1CCN(Cc2nnnn2CCc2ccccc2)CC1`, the fluorescence ratio is 0.99.

For `O=C(O)C1CCCN(S(=O)(=O)c2cccc3cccnc23)C1` (stereo not drawn), the fluorescence ratio is 0.95.

For `Cc1ccc2cccc(O)c2[n+]1[O-]`, the fluorescence ratio is 1.03.

For `Cc1cc(NC(=O)CSCc2nc(-c3cccc(Cl)c3)oc2C)no1`, the fluorescence ratio is 1.07.

For `COc1ccccc1CNC(=O)Cn1cc2c(n1)CCCC2`, the fluorescence ratio is 1.04.

In the case of `O=c1c2ccccc2[nH]c(=S)n1CCN1CCC(=C(c2ccc(F)cc2)c2ccc(F)cc2)CC1`, the fluorescence ratio was 1.02.

As for `CC1CSc2nnc(CCc3ccccc3)n21` (stereo not drawn), the fluorescence ratio is 1.

With `COc1ccc(CCN(Cc2cc3cccc(C)c3[nH]c2=O)C(=O)N2CCCC2)cc1OC`, the fluorescence ratio is 1.08.

Take `Fc1ccc2nc(N3CCCCC3)sc2c1`: the fluorescence ratio is 1.31.

For `COCCn1c(-c2ccc(OC)c(OC)c2)nc2ccccc21`, the fluorescence ratio is 1.05.

With `CCN(CC(=O)Nc1ccc2c(c1)OCCO2)Cc1cc(=O)oc2cc(C)c(C)cc12`, the fluorescence ratio was 1.06.

Consider `CC(=O)N(CC1CCCO1)C1(C(=O)NC2CCCC2)CCCCC1` (stereo not drawn), for which the fluorescence ratio was 0.95.

Turning to `c1cc(-c2nn[nH]n2)ccc1CN1CCCCC1`, the fluorescence ratio is 1.02.

Regarding `CCOC(=O)c1c(NC(=O)c2cccs2)sc(C)c1C`, the fluorescence ratio is 1.07.

Regarding `Cn1cccc1C1(C(F)(F)F)NCCNC1=O` (stereo not drawn), the fluorescence ratio was 1.07.

On to `Cc1cccc(N2CCN(S(=O)(=O)c3ccc4c(c3)c(=O)n(C)c(=O)n4C)CC2C)c1` (stereo not drawn), for which the fluorescence ratio was 1.11.

As to `Cc1nc(C)c2c(c1C(F)(F)F)-c1ccccc1C2(F)F`, the fluorescence ratio is 1.11.

Take `C=CCNC(=O)CSc1nc2sc(C)c(C)c2c(=O)[nH]1`: the fluorescence ratio was 1.07.

For `CCOC(=O)c1sc(=S)n2c1[nH]c(=O)c1ccc(C(=O)OC)cc12`, the fluorescence ratio is 1.2.

For the compound `CCOc1ccc(CNC(=O)C2CC(=O)N(C3CCCC3)C2)cc1OC` (stereo not drawn), the fluorescence ratio is 0.92.
